Potency and affinity values are given separately. Inconclusive results are not listed. Where a call stands in place of a potency, no number is given. Active and inactive are the calls of the source.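 Rule for the calls: active = compound whose half-maximal dose for viability loss stays within twice the top tested dose at all three treatment times; inconclusive = treatment times disagree in their calls; inactive = inactive at every treatment time.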
Assay: SNB-19 glioblastoma cell viability loss, dose response, HRAS target identification, Alamar Blue fluorescence, 8/24/48 h, dry powder (AID 720600)

CCC(=O)N(c1ccc(OC)c(Cl)c1)C(C(=O)NCCc1ccccc1)c1cccs1 (configuration not stated)
outcome: inactive

Cc1onc(C(=O)N2CCN(C(c3ccncc3)c3ccncc3)CC2)c1[N+](=O)[O-]
outcome: inactive

From PubChem BioAssay AID720600 (Broad Institute, 2013)
